A350 autofl – A350 region autofluorescence. Compound autofluorescence, 340/450 nm, Alexa 350 dye-equivalents; active compounds read high. AID 590. max dye-equivalent concentration, M. actives 11% (n = 59,000); in the data active = max dye-equivalent concentration above about 10 nM; inconclusive = mostly about 1.1 nM to 9.6 nM
HSD17B inh – inhibitors of human HSD17B10 dehydrogenase. actives 7.6% (n = 75,000). Potency, µM (highest dose often 57.1 µM), inactives show top-dose activity change, negative = inhibition, actives largely listed as inhibitors. recombinant HSD17B10, NADH fluorescence kinetic;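 note: the protocol describes HADH2 (HSD17B10) and not the HSD17B4 of the title; potency is the fitted concentration of half-maximal effect; % is set by controls: 0 for no effect and ±100 for the full control effect; nearly all actives have a fitted effect of over 70% in size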
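Enzyme plus compound, 15 min room temperature; substrate mix added (NAD+ 1 mM, beta-hydroxybutyryl-CoA 90 uM final); plates read kinetically for NADH fluorescence. HADH2 was His-tagged, E. coli-derived, 20 nM.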
AID923 – qHTS Assay for Allosteric/Competitive Inhibitors of Caspase-1: Spectroscopic Profiling in AFC Spectral Region | compound fluorescence, AFC spectral region (405/520 nm) | Potency, µM (highest dose often 57.5 µM), inactives show top-dose fluorescence increase, usual class: activators | actives 1.1% (n = 75,000); note: potency is the fitted concentration of half-maximal effect; 0% is about no effect
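Baseline compound fluorescence (AFC region, 405 nm ex/520 nm em) taken from the intercept of kinetic reads with 50 nM caspase-1 and 5 uM Ac-WEHD-AFC; normalized to an on-plate AFC standard curve; compounds titrated up to 57 uM.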
4MU fluor – 4-MU region autofluorescence. actives 11% (n = 59,000). AID 589. max dye-equivalent concentration, M. compound autofluorescence, 340/450 nm, 4-MU equivalents; active compounds read high; in the data active = max dye-equivalent concentration above about 10 nM; inconclusive = mostly about 1.1 nM to 9.6 nM
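Compounds in 100 mM Tris, pH 8.0, incubated 15 min at room temperature, then fluorescence read at 340 nm excitation/450 nm emission. Signal converted to 4-MU dye-equivalent concentration using an on-plate six-point 4-MU standard curve.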
HADH2 inh – HADH2 (human) dehydrogenase inhibition. Q99714. recombinant HADH2, NADH fluorescence, beta-hydroxybutyryl-CoA. Potency, µM (titrated, usually from 57.1 µM), for the others: at the top dose activity change, negative = inhibition, actives largely listed as inhibitors. actives 3.4% (n = 73,000); note: potency is the fitted concentration of half-maximal effect; % is set by controls: 0 for no effect and ±100 for the full control effect; nearly all actives have a fitted effect of over 60% in size
Target sequence (Q99714 whole entry, looked up, one chain of several): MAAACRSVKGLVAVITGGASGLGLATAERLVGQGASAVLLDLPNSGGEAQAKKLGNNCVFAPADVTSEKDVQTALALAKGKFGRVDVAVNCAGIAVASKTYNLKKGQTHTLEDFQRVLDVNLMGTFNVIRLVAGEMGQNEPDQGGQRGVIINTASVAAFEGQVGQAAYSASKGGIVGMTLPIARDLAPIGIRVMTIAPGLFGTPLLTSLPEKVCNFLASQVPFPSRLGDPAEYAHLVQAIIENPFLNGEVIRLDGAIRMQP
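20 nM HADH2 + cpd, 15 min RT; add 1 mM NAD+/90 uM beta-hydroxybutyryl-CoA; kinetic fluorescence 360/450 nm, 4 min. Tris-HCl pH 9.0, 0.01% Tween-20.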
CRE Fsk mod – CRE-bla signaling modulation under forskolin stimulation; actives 2.5% (n = 71,000); Potency, µM (top dose mostly 38.2 µM), without a hit: top-dose activity change, negative = inhibition, usual class: activators; CHO CRE-bla reporter (cAMP response element driving beta-lactamase), forskolin EC10, beta-lactamase ratio; active = well fitted activation curve with a large enough effect in the signal ratio, with a control signal flat, not every such curve was filed as active; inconclusive = small, poorly fitted or top-dose-only effect, or effect the other way, or a change in a side signal; the % refers to the signal ratio; note: potency is the fitted concentration of half-maximal effect; % of control where 0% means no effect
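AC50 values, positive or negative, reflect shifts in EC10 NKH 477-induced CRE-bla reporter activity in CHO cells. Incubation lasted 3 h at 37 °C before CCF4 substrate (2 h, room temperature) and ratiometric 460/530 nm reading.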
The depositor's hits bear a star. This is a sample that favours compounds with a hit; in the whole collection about 14% have one here. Unless noted, calls come from the whole dose curve; as a rule, active = well fitted curve in the direction sought with a large enough effect; inconclusive = small, poorly fitted or top-dose-only effect, or another doubt; inactive = no such curve, though single readings can be large; an effect the other way counts as inactive or inconclusive.

For CCN1CCN(c2nc(SC)nc3sc4c(c23)CC(C)(C)OC4)CC1 the results were A350 autofl 1.37e-08M*, HSD17B inh inconclusive, AID923 3.0%, 4MU fluor 1.44e-08M*, HADH2 inh -3.6% and CRE Fsk mod inconclusive.
Screening COc1cc(C(=O)Nc2ccc(-c3nc4cc(C)ccc4o3)c(O)c2)cc(OC)c1OC returned A350 autofl 4.26e-07M*, HSD17B inh 25.1µM*, AID923 0.2%, 4MU fluor 5.14e-07M*, HADH2 inh 25.1µM* and CRE Fsk mod 1.3%.
For CCCCCn1c(=O)[nH]c2cc(C(=O)NCCN3CCOCC3)ccc2c1=O the results were A350 autofl 2.36e-08M*, HSD17B inh inconclusive, AID923 0.5%, 4MU fluor 2.23e-08M*, HADH2 inh 25.1µM* and CRE Fsk mod -6.7%.
Screening CCN(CC)CCCNC(=O)c1ccc(Cc2nc3ccccc3[nH]2)cc1 returned HSD17B inh 5.0%, AID923 0.4% and HADH2 inh -12.3%.
CS(=O)(=O)N(CC(=O)N1CCN(c2ccccc2F)CC1)c1ccc2c(c1)OCCO2 was read as A350 autofl inactive, HSD17B inh -0.1%, AID923 1.1%, 4MU fluor inactive, HADH2 inh -2.8% and CRE Fsk mod -11.0%.
Screening O=S(=O)(c1cccc(-c2nc3n(n2)Cc2ccccc2-3)c1)N1CCCC1 returned A350 autofl inactive, HSD17B inh -3.8%, AID923 0.4%, 4MU fluor inactive, HADH2 inh inconclusive and CRE Fsk mod inconclusive.
CCOC(=O)CCP(=O)(O)C(O)c1ccc(OC)cc1 (stereo unspecified) was read as A350 autofl 2.94e-08M*, HSD17B inh -6.2%, AID923 5.3%, 4MU fluor 2.24e-08M*, HADH2 inh 19.1% and CRE Fsk mod inconclusive.
O=C(CSc1nccn1-c1ccc(F)cc1)Nc1ccc2c(c1)OCO2 was read as A350 autofl inactive, HSD17B inh -2.1%, AID923 1.8%, 4MU fluor inactive, HADH2 inh -5.5% and CRE Fsk mod 2.6%.
For O=C(O)Cn1nnn(-c2ccccc2)c1=S the results were A350 autofl 1.69e-08M*, HSD17B inh -1.8%, AID923 2.5%, 4MU fluor 1.53e-08M*, HADH2 inh 5.6% and CRE Fsk mod inconclusive.
Screening CCCN1Cc2cccc(C(=O)Nc3cc(OC)cc(OC)c3)c2C1=O returned A350 autofl inconclusive, HSD17B inh 28.6%, AID923 -3.1%, 4MU fluor inconclusive, HADH2 inh 18.3% and CRE Fsk mod 6.31µM*.
Screening CCCOC(=O)c1[nH]c2c(c1C)C(=O)CC(c1ccc(OC)c(OC)c1)C2 (stereo unspecified) returned A350 autofl inactive, HSD17B inh -8.6%, AID923 -1.7%, 4MU fluor inactive, HADH2 inh 10.6% and CRE Fsk mod 6.8%.
Screening COc1ccc(NC(=O)c2cc(Cl)ccc2NC(=O)c2ccco2)c(OC)c1 returned A350 autofl inactive, HSD17B inh 31.6µM*, AID923 3.4%, 4MU fluor inactive, HADH2 inh 41.2% and CRE Fsk mod 21.4%.
Screening Cc1c(NC(=O)COC(=O)c2cc3c4ccccc4n(C)c3s2)c(=O)n(-c2ccccc2)n1C returned A350 autofl 5.61e-08M*, HSD17B inh 15.8µM*, AID923 -3.5%, 4MU fluor 5.65e-08M*, HADH2 inh inconclusive and CRE Fsk mod inconclusive.
For CCCN1Cc2cccc(C(=O)NC3CCCC3)c2C1=O the results were A350 autofl inactive, HSD17B inh 5.3%, AID923 0.2%, 4MU fluor inactive, HADH2 inh 4.7% and CRE Fsk mod inconclusive.
COc1ccc(OC)c(C2CC(=O)c3c([nH]c(C(=O)OC(C)C)c3C)C2)c1 (stereo unspecified) was read as HSD17B inh 10.2%, AID923 1.4%, HADH2 inh 8.8% and CRE Fsk mod 3.16µM*.
Screening CC(C)=CCC/C(C)=C/CC/C(C)=C/CSc1ccccc1C(=O)O returned A350 autofl inactive, HSD17B inh inconclusive, AID923 3.1%, 4MU fluor inactive, HADH2 inh inconclusive and CRE Fsk mod 1.7%.

High-throughput results deposited in PubChem BioAssay by National Center for Advancing Translational Sciences (NCATS).
